Screening data: PubChem, National Center for Advancing Translational Sciences (NCATS)
SMN2 splice enh: enhancers of SMN2 splice variant expression; AID 1458; HEK293 SMN2-luciferase splicing reporter, luminescence, 30-36 h; 2.8% of 210,000 active; Potency, µM (titrated, usually from 46.1 µM), for inactives: at the highest dose activity change, positive = activation, actives largely listed as activators; further: % of control where 0% means no effect; nearly all actives have a fitted effect of over 55% in size
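qHTS luciferase splicing reporter: luminescence rises when SMN2 exon 7 is included in transfected HEK293 cells. Compound exposure lasted 30-36 h at 37C, with 4.5 mM final sodium butyrate as control, followed by a ONE-Glo read.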
NPC1 prom act: activates the NPC1 promoter; Huh7 NPC1 promoter luciferase reporter, 24 h; Potency, µM (top dose mostly 9.22 µM), inactives show at the top dose activation, hits mostly activators; 2.4% of 320,000 active; AID 485313; further: % of control where 0% means no effect; nearly all actives have a fitted effect of over 60% in size
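In 1536-well qHTS, Huh7 cells harboring an NPC1 promoter–luciferase construct received compound for 24 h; activation was quantified by luminescence following luciferase reagent addition.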
ELG1 genotox: genotoxicity induction in ELG1-luciferase HEK293T cells | HEK293T ELG1-luciferase reporter, luminescence, 16 h | Potency, µM (highest dose often 46 µM), without a hit: at the highest dose activity change, positive = activation, actives largely listed as activators | 1.3% of 330,000 active | AID 504466; further: % of control where 0% means no effect; nearly all actives have a fitted effect of over 60% in size
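ELG1-luciferase HEK293T cells, 2,000/well; compound pinned in; 16 hr, 37 °C, 5% CO2; ONE-Glo, 30 min RT; luminescence on CCD imager.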
FLuc modulator: firefly luciferase modulation, counter-screen for miR-21 project; P08659; purified FLuc, Km substrates, luminescence inhibition; Potency, µM (highest dose often 57.5 µM), without a hit: top-dose activity change, negative = inhibition, actives largely listed as inhibitors; 6.9% of 360,000 active;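 further: plate controls were vehicle for no effect and reference inhibitor for full effect; nearly all actives have a fitted effect of over 55% in size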
Target sequence (P08659 whole entry, looked up): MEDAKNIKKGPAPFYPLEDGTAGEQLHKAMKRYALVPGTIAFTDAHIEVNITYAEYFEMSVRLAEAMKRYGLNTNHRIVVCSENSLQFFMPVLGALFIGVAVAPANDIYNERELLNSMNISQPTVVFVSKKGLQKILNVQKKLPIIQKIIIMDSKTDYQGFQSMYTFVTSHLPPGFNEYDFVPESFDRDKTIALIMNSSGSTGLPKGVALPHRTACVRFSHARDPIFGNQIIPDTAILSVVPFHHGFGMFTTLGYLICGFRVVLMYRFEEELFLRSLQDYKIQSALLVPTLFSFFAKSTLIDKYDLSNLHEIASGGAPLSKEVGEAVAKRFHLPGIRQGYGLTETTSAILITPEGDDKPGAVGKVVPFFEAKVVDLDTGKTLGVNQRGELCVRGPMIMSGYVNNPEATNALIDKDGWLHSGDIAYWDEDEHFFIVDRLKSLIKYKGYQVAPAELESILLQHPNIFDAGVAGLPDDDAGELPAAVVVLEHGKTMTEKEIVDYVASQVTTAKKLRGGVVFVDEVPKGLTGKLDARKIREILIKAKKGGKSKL
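Purified P. pyralis luciferase (10nM final) with 10uM D-luciferin and 10uM ATP (Km levels) in 50mM Tris acetate pH 7.5, 10mM Mg acetate, 0.01% Tween-20, 0.05% BSA; qHTS 6-point titration, ~60 µM downward; luminescence read.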
Luc counter: Kinase-Glo luciferase inhibition (counter-screen); Kinase-Glo luciferase, ATP luminescence, 8 min; AID 1379; 0.28% of 200,000 active; Potency, µM (top dose mostly 38.3 µM), without a hit: at the top dose activity change, negative = inhibition, actives largely listed as inhibitors; further: on the % scale 0 is the no-effect control and ±100 the full control effect; nearly all actives have a fitted effect of over 60% in size
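Light output from Kinase-Glo luciferase with luciferin and 10 uM ATP in 50 mM imidazole pH 7.2, KCl, MgCl2, Tween 20, BSA; compound pin-delivered, 8-min ambient incubation, then luminescence read.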
Rab9 prom act: activators of Rab9 promoter; Huh7 Rab9 promoter-luciferase reporter, luminescence, 24 h; Potency, µM (top dose mostly 9.22 µM), without a hit: at the top dose activation, negative = inhibition, most hits filed as activators; 2.8% of 320,000 active; AID 485297; further: % of control where 0% means no effect; nearly all actives have a fitted effect of over 60% in size
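Huh7 reporter line, Rab9 promoter upstream of luciferase. Compound exposure 24 h at 37 °C in reduced-serum medium with 10% FBS. Read-out: luminescence.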
* hit, by the source's call; [ ] = another dose, or the depositor's remark. Hits are enriched below; roughly 7.5% of the tested compounds scored in any of these assays. The call rests on the fitted dose curve; in most records, active means well fitted curve in the direction sought with a large enough effect; inconclusive means small, poorly fitted or top-dose-only effect, or another doubt; inactive means no such curve, though single readings can be large; an effect the other way counts as inactive or inconclusive. Potency means the concentration at half of the fitted maximal effect.

Screening CC(C)[C@@H](N)C(=O)N/N=C/c1ccc2ncccc2c1 returned NPC1 prom act 1.7%, ELG1 genotox -0.9%, FLuc modulator inconclusive and Rab9 prom act -0.6%.
For CC1CCCN(C(=O)c2ccc(NS(=O)(=O)c3ccc4[nH]c(=O)[nH]c4c3)cc2)C1 (stereo not given) the results were NPC1 prom act -1.6%, ELG1 genotox 2.5%, FLuc modulator -1.1% and Rab9 prom act -8.0%.
O=C(Nc1ccc2c(c1)CCC2)c1cc2ccccc2o1 was read as SMN2 splice enh 12.6µM*, NPC1 prom act 1.26µM*, ELG1 genotox 1.64µM*, FLuc modulator 1.35µM*, Luc counter -5.0% and Rab9 prom act 1.26µM*.
`COc1ccc(CNc2ccc(N3CCOCC3)cc2)cc1` gave NPC1 prom act 13.0%, ELG1 genotox -3.4%, FLuc modulator 26.9µM* and Rab9 prom act inconclusive.
Screening COc1cccc2c1CCC1=CC(=O)CC[C@@]12C returned SMN2 splice enh -3.8% and Luc counter -5.9%.
Clc1ccc(OCc2cnc(Cl)s2)cc1 was read as SMN2 splice enh -4.2%, NPC1 prom act -1.8%, ELG1 genotox 7.8%, FLuc modulator 15.1µM*, Luc counter -2.9% and Rab9 prom act 10.8%.
For C/C(=N/NC(=O)c1ccco1)c1cccc(NC(=O)c2ccc(C)o2)c1 the results were SMN2 splice enh 16.8%, NPC1 prom act -1.3%, ELG1 genotox 4.6%, FLuc modulator 15.1µM*, Luc counter -3.9% and Rab9 prom act 19.2%.
Screening Cc1ccc(NC(=O)CNC(=O)c2ccc3c(c2)OCO3)nc1 returned NPC1 prom act 9.4%, ELG1 genotox 0.4%, FLuc modulator -2.0% and Rab9 prom act 2.4%.
`CCc1ccc(C2Sc3ccccc3NC3=C2C(=O)c2ccccc23)cc1` (stereo not given) gave SMN2 splice enh -78.8% and FLuc modulator 10.7µM*.
`Cc1ccc(S(=O)(=O)N/N=C/c2cccn2-c2ccc(Cl)cc2)cc1` gave SMN2 splice enh -19.6%, NPC1 prom act inconclusive, ELG1 genotox 10.7%, FLuc modulator 0.536µM*, Luc counter -25.9% and Rab9 prom act inconclusive.
Screening CCCCC(=O)Nc1nnc(-c2ccc(OC)cc2)s1 returned SMN2 splice enh inconclusive, NPC1 prom act 27.0%, ELG1 genotox 5.6%, FLuc modulator inconclusive, Luc counter -1.0% and Rab9 prom act 27.5%.
O=C(CN1C(=O)COc2ccc(S(=O)(=O)N3CCCCCC3)cc21)Nc1cccc(Cl)c1 was read as FLuc modulator -16.9%.
Oc1ccccc1C=NCCN=Cc1ccccc1O was read as NPC1 prom act -0.1%, ELG1 genotox -0.1%, FLuc modulator -6.7% and Rab9 prom act 1.5%.
CCCC(=O)Nc1nnc(SCc2cc(=O)c3ccc(C)cc3[nH]2)s1 was read as FLuc modulator -8.2%.
For O=C(Nc1nc2ccccc2[nH]1)c1ccc(F)cc1 the results were SMN2 splice enh 14.1µM*, NPC1 prom act 0.447µM*, ELG1 genotox inconclusive, FLuc modulator 1.07µM*, Luc counter inconclusive and Rab9 prom act 0.316µM*.
For O=C(NCCc1nc2ccccc2[nH]1)c1ccc(F)cc1 the results were NPC1 prom act -3.7%, ELG1 genotox -2.3%, FLuc modulator 11.4%, Luc counter -2.3% and Rab9 prom act -1.0%.
O=c1oc2c(CN3CCOCC3)c(O)ccc2c2ccccc12 was read as SMN2 splice enh 2.6%, NPC1 prom act 3.98µM*, ELG1 genotox 12.8%, FLuc modulator inconclusive, Luc counter -1.6% and Rab9 prom act 29.1%.
`CC(C)(O)[C@H]1Cc2cc3ccc(=O)oc3cc2O1` gave NPC1 prom act inconclusive, ELG1 genotox inconclusive, FLuc modulator 12µM* and Rab9 prom act 3.2%[1.84 µM].
Screening N#Cc1ccccc1NC(=O)Nc1cccc(Cl)c1 returned SMN2 splice enh -8.7%, FLuc modulator inconclusive and Luc counter -8.8%.
CCOC(=O)c1cccc(NC(=O)CSc2ncc3c(n2)-c2ccccc2N(C)S3(=O)=O)c1 was read as FLuc modulator -1.3%.
For CCCN(CCC)C(=O)c1cc2c(=O)n3cccc(C)c3nc2s1 the results were SMN2 splice enh -4.8%, NPC1 prom act -1.3%, ELG1 genotox -2.4%, FLuc modulator -1.1% and Rab9 prom act -4.6%.
`COc1ccccc1C(O)Cc1nc2ccccc2n1C` (stereo not given) gave SMN2 splice enh 1.6%, NPC1 prom act 28.6%, ELG1 genotox inconclusive, FLuc modulator inconclusive, Luc counter 14.7% and Rab9 prom act inconclusive.
For CCOc1ccc(C(=O)C(C)OC(=O)C2CCN(c3ccc(C(F)(F)F)cn3)CC2)cc1 (stereo not given) the results were NPC1 prom act -1.0%, ELG1 genotox 18.3µM*, FLuc modulator -1.4% and Rab9 prom act -0.8%.
Screening CC(=O)Nc1cccc(C(=O)/C=C/c2ccc[nH]2)c1 returned NPC1 prom act inconclusive, ELG1 genotox 15.8%, FLuc modulator inconclusive and Rab9 prom act inconclusive.
Screening CN1c2ccccc2C(=O)/C(=C\Nc2ccc(F)cc2)S1(=O)=O returned NPC1 prom act -5.9%, ELG1 genotox -2.0%, FLuc modulator 12µM* and Rab9 prom act -0.9%.
Cc1c(NC(=O)c2ccc(Cl)nc2)cccc1-c1nc2cccnc2s1 was read as NPC1 prom act 3.0%, ELG1 genotox -9.6%, FLuc modulator 13.5µM* and Rab9 prom act -3.5%.
For COc1ccccc1N1CCN(S(=O)(=O)CCNC(=O)COc2ccc(C(C)C)cc2)CC1 the results were FLuc modulator 23.9µM*.
`C/C(=N/NC(=O)c1ccco1)c1cccc(NC(=O)c2ccc(C)s2)c1` gave SMN2 splice enh inconclusive, NPC1 prom act 22.5%, ELG1 genotox 12.8%, FLuc modulator 4.78µM*, Luc counter -5.6% and Rab9 prom act 27.1%.
For Cc1nc2ccc(NC(=S)NC3CCCCC3)cc2nc1C the results were SMN2 splice enh 16.9%, NPC1 prom act inconclusive, ELG1 genotox 6.4%, FLuc modulator 16.9µM*, Luc counter -2.4% and Rab9 prom act 3.55µM*.
Screening Cn1cccc1C(=O)N1CCC2(CCCN(C(=O)Nc3cccc(C#N)c3)C2)CC1 returned SMN2 splice enh -20.8% and Luc counter 0.1%.
